Rows were chosen to be rich in hits. Some 1.3% of all compounds tested hit in one or more screens of this group.
gsp antag: qHTS for Antagonists of gsp, the Etiologic Mutation Responsible for Fibrous Dysplasia/McCune-Albright Syndrome: qHTS; gsp-mutant cells, cAMP HTRF, 30 min; AID 624288, 2012; actives 0.4% (n = 340,000); Potency, µM (top dose mostly 76.9 µM), for inactives: top-dose activity change, negative = inhibition, usual class: inhibitors; calls by dose curve; cell line not stated here;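 note: intracellular cAMP measured with PDE inhibitor Ro 20-1724 present during compound exposure; potency is the fitted concentration of half-maximal effect; % is set by controls: 0 for no effect and ±100 for the full control effect; nearly all actives have a fitted effect of over 65% in size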
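Measurement of cellular cAMP by homogeneous time-resolved fluorescence following a 30 min compound exposure at 37C. The PDE inhibitor […] was present throughout; the assay buffer was DPBS with 0.05% BSA and 0.005% Tween 20.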
RXFP1 antagonist: qHTS Assay for Antagonists of the Relaxin Receptor RXFP1; Relaxin receptor 1 (Homo sapiens), Q9HBX9; HEK293-RXFP1, relaxin-stimulated cAMP HTRF, 30 min; stronger effect = lower value; activity change, negative = inhibition, % at 57.5 µM; actives 0.59% (n = 350,000); AID 1259400, 2018;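 active = activity change of -60% or lower, but not beyond a set lower limit; inconclusive = change between -60% and -40%, or beyond the set limit; inactive = change above -40%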; note: % is set by controls: 0 for no effect and ±100 for the full control effect
Target sequence (Q9HBX9 whole entry, looked up): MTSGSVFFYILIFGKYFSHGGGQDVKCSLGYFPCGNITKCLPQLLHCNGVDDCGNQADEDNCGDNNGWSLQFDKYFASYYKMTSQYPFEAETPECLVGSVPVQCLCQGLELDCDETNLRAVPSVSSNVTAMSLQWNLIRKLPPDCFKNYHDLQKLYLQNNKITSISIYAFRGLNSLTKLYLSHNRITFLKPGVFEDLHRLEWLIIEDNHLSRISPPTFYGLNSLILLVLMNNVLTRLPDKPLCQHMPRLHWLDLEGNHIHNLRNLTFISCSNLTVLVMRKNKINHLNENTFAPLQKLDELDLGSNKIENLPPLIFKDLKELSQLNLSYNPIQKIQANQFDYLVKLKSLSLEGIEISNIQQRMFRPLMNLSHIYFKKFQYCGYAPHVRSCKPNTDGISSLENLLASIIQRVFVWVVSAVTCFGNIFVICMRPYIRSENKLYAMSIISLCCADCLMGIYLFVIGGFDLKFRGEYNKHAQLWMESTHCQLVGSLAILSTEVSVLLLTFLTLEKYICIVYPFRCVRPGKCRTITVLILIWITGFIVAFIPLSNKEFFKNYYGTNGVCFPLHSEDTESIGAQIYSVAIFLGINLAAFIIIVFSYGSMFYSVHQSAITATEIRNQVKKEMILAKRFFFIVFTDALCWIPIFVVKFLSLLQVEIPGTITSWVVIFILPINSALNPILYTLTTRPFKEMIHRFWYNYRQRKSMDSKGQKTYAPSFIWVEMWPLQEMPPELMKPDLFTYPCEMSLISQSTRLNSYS
Akt phos inh: HTS Assay for Inhibitors of Akt Phophorylation: Primary Screen; Neuro2A IGF-stimulated pAkt S473 HTRF, 20 min; stronger effect = lower value; activity change, % for hits at 50 µM; actives 0.32% (n = 360,000); in the data active = activity change below about -80%; inconclusive = mostly about -51% to -80%; note: % is set by controls: 0 for no effect and ±100 for the full control effect
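Neuro2A cells (4,500/well, DMEM with 0.5% FBS) were treated with compound at a single 50 µM final concentration, stimulated with 6 nM IGF for 20 min at 37 °C, and lysed. Phospho-Akt Ser473 was read by HTRF as 665/615 ratio ×10^4.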
gsp ag: qHTS for Agonist of gsp, the Etiologic Mutation Responsible for Fibrous Dysplasia/McCune-Albright Syndrome: qHTS; gsp mutant cells, cAMP HTRF, 30 min; Potency, µM (doses to about 76.9 µM), for inactives: at the top dose activation (cAMP increase), actives largely listed as activators; actives 0.13% (n = 340,000); active = well fitted activation curve with a large enough effect; inconclusive = small, poorly fitted or top-dose-only effect, or another doubt; inactive = no such curve, though single readings can be large or run the other way; cell line not stated here;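 note: phosphodiesterase inhibitor Ro 20-1724 added with compounds to block cAMP breakdown; potency is the fitted concentration of half-maximal effect; nearly all actives have a fitted effect of over 60% in size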
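Cells stably selected in G418 were plated at 2000/well, grown 16-24 hr, then given compounds in DMSO with the PDE inhibitor […] (300 uM solution added) for 30 min at 37C; cAMP was read by HTRF.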
RXFP1 agonist: qHTS Assay for Agonists of the Relaxin Receptor RXFP1. AID 2676, 2010. Potency, µM (titrated, usually from 57.5 µM), for inactives: at the top dose activation, hits mostly activators. HEK293T-RXFP1 cAMP TR-FRET, 30 min; response scale: percent of porcine relaxin response, buffer zero. actives 0.3% (n = 370,000). Relaxin receptor 1 (Homo sapiens), Q9HBX9; active = well fitted activation curve with a large enough effect; inconclusive = small, poorly fitted or top-dose-only effect; note: potency is the fitted concentration of half-maximal effect; % is set by controls: 0 for no effect and ±100 for the full control effect; nearly all actives have a fitted effect of over 60% in size
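HEK293T cells stably expressing RXFP1 were pretreated with the PDE4 inhibitor Ro 20174, exposed to compounds for 30 min at 37C, lysed, and cAMP was read by TR-FRET. Data normalized to buffer (basal) and 29 nM porcine relaxin (100%).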
The depositor's hits bear a star; i = inactive; ? = inconclusive; · = no result given; [ ] = dose if it differs, or a comment.

SMILES	gsp antag	RXFP1 antagonist	Akt phos inh	gsp ag	RXFP1 agonist
O=C(COc1ccc([N+](=O)[O-])cc1)N(Cc1ccccc1)Cc1ccccc1	-19.3%	·	i	-46.4%	0.7%
CCOC(=O)c1nnn(C(CC)C(=O)Nc2ccc(F)cc2)c1C(=O)OCC (stereo not given)	·	-19.6	·	·	0.8%
C=CCn1c(SCC(=O)NC2CCCC2)nc2scc(-c3ccco3)c2c1=O	-13.7%	-62.3*	i	-23.1%	0.6%
Cc1ccc(-n2cc3c(-c4cccc(Br)c4)nnc(C)c3n2)cc1	-21.3%	-12.0	-102.5%*	?	1.8%
Cc1nc(SCc2nc3ccccc3[nH]2)c2oc3ccccc3c2n1	6.1%	-10.0	i	-0.7%	7.6%
Cc1ccc(C(=O)c2coc3cc([N+](=O)[O-])c(O)c([N+](=O)[O-])c23)cc1	35.5µM*	-6.0	i	-68.0%	-2.0%
CSc1ncc(Cl)c(C(=O)Nc2nnc(SC/C=C/c3ccccc3)s2)n1	35.5µM*	-31.6	i	?	-0.7%
COc1cc(-c2cc(OC)c3c(C)oc(C)c3c(=O)c2)ccc1OC(=O)c1ccccc1Cl	·	?	·	·	3.4%
O=S(=O)(c1ccc2[nH]c3c(c2c1)CCCCC3)N1CCN(c2cccc(Cl)c2)CC1	·	-13.3	·	·	-1.5%
COc1ccc(-c2csc(NC(=O)CN3C(=O)CCC3=O)n2)cc1	-3.0%	-3.7	i	6.3%	1.4%
CC(=O)N1N=C(c2ccccc2)CC1c1ccc(F)cc1 (stereo not given)	-1.1%	8.5	i	?	1.3%
COCCCNC(=O)c1ccc(OC)c(OC2CCN(C(C)C)CC2)c1	50.1µM*	1.1	i	20.1%	1.9%
CCCN1CCc2nc(N3CCN(c4ncccn4)CC3)ncc2C1	·	-15.4	·	·	0.2%
CCCCC(=O)N1CCCC(c2nc3c(nnn3Cc3cc(C)ccc3C)c(=O)[nH]2)C1 (stereo not given)	-6.8%	-5.4	-117.5%*	25.0%	0.1%
CCOc1ccc(S(=O)(=O)N(C(=O)c2ccncc2)c2ccc3oc(C)c(C(=O)OC)c3c2)cc1	·	-15.8	·	·	0.8%
Cc1c(C#N)c2ncnc(N)c2n1-c1ccccc1	-7.4%	-5.9	-103.7%*	17.1%	3.0%
CCCC(=O)NC(c1cccs1)c1cc(Cl)c2cccnc2c1O (stereo not given)	-7.5%	?	i	-32.9%	3.2%
CCOC(=O)CSc1nc2ccsc2c(=O)n1C1CCN(C(=O)OCC)CC1	-32.2%	14.2	i	13.5%	2.1%
CCCn1nnnc1SCC(=O)Nc1nnc(CC)s1	-5.2%	1.4	-108.3%*	25.7%	2.2%
CCN(C(=O)Cn1c(=O)n(-c2ccccc2)c(=O)c2ccc(C(=O)NCc3ccc4c(c3)OCO4)cc21)c1cccc(C)c1	·	·	·	·	0.0%
CCCCCSc1nc2sc3c(c2c(=O)n1-c1ccc(OC)cc1)CCN(C(C)=O)C3	·	·	·	·	-0.3%
OCc1nc2ccccc2n1Cc1c(F)cccc1Cl	11.1%	-0.7	i	1.3%	0.0%
O=C(O)Cc1csc2ccccc12	-3.9%	0.5	-125.9%*	-50.7%	1.3%
Cc1ccc(-c2csc(Nc3ccc(C(=O)O)cc3)[n+]2Cc2ccccc2)cc1	-11.5%	-26.3	i	-2.8%	12.5%
COc1ccc(NC(=O)c2ccc(-c3ccc([N+](=O)[O-])cc3)o2)cc1OC	35.5µM*	-16.8	i	7.8%	5.5%
O=C(c1ccco1)N1CCN(c2ccccc2F)CC1	-2.7%	2.2	-117.2%*	?	-2.6%
Cn1c(SCC(=O)Nc2ccc3cn[nH]c3c2)nnc1-c1cnccn1	9.2%	10.1	-97.3%*	11.8%	2.0%
CCN1C(=O)c2ccccc2C1Nc1cccc(OCCN2CCCCC2)c1 (stereo not given)	·	-7.4	·	·	·

Screening results deposited in PubChem by National Center for Advancing Translational Sciences (NCATS).
